TROY NFkB inh: inhibitors of TROY-driven NF-kB signaling, primary screen, Q293 LMP1-TROYcd cells, NF-kB luciferase, uHTS. 360,000 tested, 0.98% active. Q293 LMP1-TROYcd NF-kB luciferase reporter, 4 h. inhibition, % at 10 µM. AID 1347056, 2019;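 active = compounds whose plate-normalised and pattern-corrected inhibition of the luciferase reporter signal at the single screening dose is 50% or more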
TWEAK-Fn14 inh: inhibitors of TWEAK-Fn14 signaling, primary screen, luciferase reporter cells, uHTS; TWEAK-stimulated Fn14 reporter cells, luciferase luminescence, 8 h; inhibition, % at 10 µM; 360,000 tested, 2% active; AID 1159606, 2016; in the data active = inhibition above about 50%
Peg3 prom inh: Peg3 promoter-driven luciferase inhibitors, primary screen, cell-based, HeLa, luciferase luminescence. inhibition, % at 20 µM. AID 588405, 2011. HeLa PEG-Prom luciferase reporter, overnight. 360,000 tested, 1.7% active;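 active = inhibition of at least 50% at 20 µM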
KKLEB tox: cytotoxicity in KKLEB CF airway cells, primary screen, cytotoxicity control for CF NF-kB inhibitor project, cell-based, uHTS, fluorescence assay plates. 360,000 tested, 0.36% active. AID 602141, 2011. KKLEB CF airway cells viability, ATPlite luminescence, overnight; active compounds read low; cells stimulated with P. aeruginosa culture filtrate. activity change (cytotoxicity), % at 5 µM;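 active = corrected activity change at or below -50% at 5 µM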
CF NFkB inh: inhibitors of PAF-induced NF-kB signaling, primary screen, cell-based, GFP fluorescence, uHTS | KKLEB NF-kB-GFP reporter, GFP fluorescence overnight | inhibition, % at 5 µM | 360,000 tested, 0.86% active | AID 588850, 2011;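 active = at least 50% inhibition at 5 µM, scaled per plate between neutral and stimulator controls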;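 also: PAF is a Pseudomonas aeruginosa culture filtrate used as stimulus; plate controls were PAF-stimulated DMSO wells for no effect and unstimulated DMSO wells for full effect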
HIF-2a inh: HIF-2a reporter inhibitors, primary screen, luminescence, 786-0 RCC cells; 786-0 RCC cells HIF-2a reporter, luciferase luminescence, overnight; inhibition, % at 18.8 µM; 360,000 tested, 0.72% active;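 active = inhibition of the luminescence signal of 40% or more relative to plate controls, in a single-dose primary screen at 18.75 µM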
Active calls of the source: *; / = no result shown; ! = not active in a repeat. A selection: hits, their analogues and other compounds. The true share with any hit is near 4%.

SMILES	TROY NFkB inh	TWEAK-Fn14 inh	Peg3 prom inh	KKLEB tox	CF NFkB inh	HIF-2a inh
Cc1cc(C(F)(F)F)nn1CC(=O)Nc1ccc2c(c1)OCO2	3	-10	7	14	4	1
O=[N+]([O-])c1cccc(N=Nc2ccc(O)cc2O)c1	-15	59*	-59	-41	66*	-154
O=C1C(Cl)=C(N2CCOCC2)C(=O)N1c1ccccc1F	6	70*	4	-9	12	7
COc1ccc(C(=O)SC2=NCCS2)cc1	34	54*	5	10	-7	15
COCCNC(=O)CCc1c(C)nc2c(c(C)nn2-c2ccc(C)cc2)c1C	-4	2	14	-11	2	21
S=C(N/N=C/c1ccc2ncccc2c1)Nc1cccnc1	40	56*	20	10	3	18
COc1ccc(-c2nnnn2C(C)C)cc1	-7	1	-1	4	-3	9
CC(C)C[C@H](CO)N(Cc1ccccc1)S(=O)(=O)N(Cc1ccccc1)[C@@H](CO)CC(C)C	43	26	53*	-22	38	-11
O=C(Nc1ccccn1)c1cc(-c2cccnc2)nc2ccc(Br)cc12	-6	35	56*	7	-15	1
CCN(Cc1ccccc1)S(=O)(=O)c1ccc(C(=O)N(CCCN(C)C)c2nc3c(F)cccc3s2)cc1	-4	-6	1	-14	20	7
Cc1ccc(C(=O)Nc2ncc(Cc3ccccc3)s2)o1	-5	66*	-132	-14	-9	-153
Cc1ccccc1Nc1nc(N)c2ccccc2n1	-34	53*	-201	-25	22	-107
CCc1nnc(NC(=O)c2nc(Cl)ccc2Cl)s1	-23	-6	9	8	0	-11
COc1cc2c(cc1OC)CN(C(=O)c1ccc3nc[nH]c3c1)CC2	15	17	14	-20	26	7
C(=N\Nc1nc2ccccc2[nH]1)/c1c[nH]c2ccccc12	-25	51*	-217	21	-55	-237
NC1=NC2=C(CCCC2)C2(CCCCC2)S1	-1	5	24	-2	-1	19
C=CCOc1ccc(CN(C)CC(O)COc2ccc(CCC(C)=O)cc2)cc1 (configuration not stated)	6	55*	23	3	-3	6
CCOc1ccc(N(CC(=O)NCc2ccccc2)S(=O)(=O)c2ccc(C)cc2)cc1	6	28	17	-6	7	16
Oc1ccccc1/C=N/Nc1nc2ccccc2o1	-36	32	-123	6	-18	-260
COc1ccc2sc(NC(=O)c3ccco3)nc2c1	42	70*	-55	-4	-1	-67
CCCCN(C(=O)C1CCCC1)c1c(N)n(CC(C)C)c(=O)[nH]c1=O	5	-2	16	4	-14	3
CC(=C/C(=O)O)/C=C/c1ccco1	-6	-15	4	-3	-23	-6
O=C(Nc1ccc(-c2cn3ccsc3n2)cc1)C1COc2ccccc2O1 (configuration not stated)	57*	45	-56	6	-12	-148
COc1cccc(C(=O)N/N=C(/c2ccccc2)c2ccccn2)c1	-19	-53	86*	16	4	-15
CC1C/C(=N\Nc2ccc(S(N)(=O)=O)cc2[N+](=O)[O-])CC(C)(C)C1 (configuration not stated)	1	-5	11	-8	14	11
SMILES	TROY NFkB inh	TWEAK-Fn14 inh	Peg3 prom inh	KKLEB tox	CF NFkB inh	HIF-2a inh
N#CC1=C(N)SC(N)=C(C#N)C1c1cccc(Oc2ccccc2)c1	62*	46	13	-2	7	-18
Nc1nc(=S)c2ncn(C3CCCCC3)c2[nH]1	64*	-7	-3	-16	9	4
Cc1ccc(C(NC(=O)NC(C)c2ccccc2)C(Cl)(Cl)Cl)cc1F (configuration not stated)	58*	55*	32	-13	30	19
CC1CN(S(=O)(=O)c2ccc(C(=O)Nc3nc(-c4cc5ccccc5o4)cs3)cc2)CC(C)O1 (configuration not stated)	37	67*	32	-54*	50*	9
CNC(=O)C(=O)NCCN1CCN(S(=O)(=O)c2ccc3ccccc3c2)CC1	-17	1	1	12	-8	11
COc1ccc(S(=O)(=O)N2CCCC(C(=O)Nc3ccc4c(c3)OCCO4)C2)cc1 (configuration not stated)	17	34	-6	8	2	-16
CCN1CCN(C(=O)NC(c2ccc(C)c(F)c2)C(Cl)Cl)CC1 (configuration not stated)	7	-1	-8	-7	3	8
O=C(CCC(=O)c1ccccc1)Nc1ccccc1OC(F)F	-18	-8	-12	3	8	-8
Cc1ccc(C(=O)CSc2nnc3ccccn23)c(C)c1	21	64*	-108	15	5	-88
O=[N+]([O-])c1ccc(/C=N/Nc2ncccc2[N+](=O)[O-])s1	-21	11	-60	-1	-5	-65
Cc1cc(C)n(-c2nc(Nc3ccccc3C(F)(F)F)nc(-n3nc(C)cc3C)n2)n1	79*	81*	86*	-14	38	16
O=C(Oc1ccc(-c2nnco2)cc1)c1cc(S(=O)(=O)N2CCOCC2)ccc1F	1	-30	-6	8	36	-15
COc1ccccc1C(=O)NC(=Nc1nc2ccccc2o1)NC(=O)c1ccccc1OC	-25	-38	86*!	0	-56	-11
COc1ccc2cc(C)c3nnc(SCC(=O)Nc4nc(-c5ccccc5)cs4)n3c2c1	-9	33	15	-52*	32	5
c1cc2c(cc1Oc1nc(N3CCOCC3)nc(N3CCOCC3)n1)OCO2	-4	-2	6	1	0	0
Cc1sc2nc(SCC(=O)Nc3ccc(Cl)c(C(=O)O)c3)[nH]c(=O)c2c1C	25	52*	-62	1	11	-93
COc1cc(NS(=O)(=O)c2ccc(C)cc2)c2ncccc2c1	28	107*	68*	-4	48	18
O=S(=O)(Nc1cccc(S(=O)(=O)N2CCCC2)c1)c1ccc(Br)cc1	2	12	-6	14	-7	9
COc1ccccc1NC(=O)C1=C(C)NC(SCC(=O)c2ccccc2)=C(C#N)C1c1ccco1 (configuration not stated)	33	56*	26	-7	0	-39
Cc1cc(C(=O)NC2CC(C)(C)Cc3c2cnn3-c2ccccc2C)c(C)o1 (configuration not stated)	-8	-3	3	-5	2	-7
